Measured values from PubChem BioAssay (Tox21).
Inconclusive results are not listed. Activity calls are given as the source filed them. Unless noted, the call rests on the fitted dose curve; in most records, active means well fitted curve in the direction sought with a large enough effect in the repeat runs; inconclusive means weak or mixed curves; inactive means no such curve, though single readings can be large; an effect the other way counts as inactive or inconclusive.

Tests used:
[1] = qHTS assay to identify small molecule agonists of the estrogen receptor alpha (ER-alpha) signaling pathway in the presence of an antagonist - cell viability counter screen (AID 1259386);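 further: series mostly up to about 92 µM; cells exposed to compounds for 22 h at 37 °C before the viability read; nearly all actives have a fitted effect of over 30% in size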
Summary of the method: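 Cell viability in VM7Luc4E2 cells (endogenous full-length ER-alpha) measured by CellTiter-Fluor fluorescence in the same wells as the luciferase screen. Cells pre-cultured 5 days in charcoal-stripped serum, then treated 22 h with compounds at 15 concentrations plus 10.0nM ICI-182,780.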

[2] = molecular target: Progesterone receptor (Homo sapiens) (UniProt P06401); assay: qHTS assay to identify small molecule agonists of the progesterone receptor (PR) signaling pathway (AID 1346784; calls by dose curve; further: nearly all actives have a fitted effect of over 30% in size)
Summary of the method: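 The screen uses PR-UAS-bla HEK 293T cells in charcoal-stripped serum (2%). Compounds are applied for 16 hr at 37C after a 6 hr pre-incubation, and reporter activity is detected with a FRET beta-lactamase substrate after 2 hr at room temperature.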

[3] = molecular target: Progesterone receptor (Homo sapiens) (UniProt P06401); assay: qHTS assay to identify small molecule antagonists of the progesterone receptor (PR) signaling pathway (AID 1346795; active means well fitted inhibition curve with a large enough effect in the signal ratio in the repeat runs, not every such curve was filed as active; the % refers to the signal ratio)
Summary of the method: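 After 6 hr plating at 37C in 2% stripped-serum medium, PR-UAS-bla HEK293T cells got compounds, then 1 nM R5020. Sixteen hours later, LiveBLAzer substrate was applied for 2 hr at room temperature and fluorescence was recorded.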

[4] = qHTS assay to identify small molecule antagonists of the progesterone receptor (PR) signaling pathway - cell viability counter screen (AID 1346798); further: series mostly up to about 92 µM; nearly all actives have a fitted effect of over 50% in size
Summary of the method: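 Viability was determined by ATP-based luminescence (CellTiter-Glo) in PR-UAS-bla HEK293T cells cultured in 2% charcoal-stripped serum and incubated 16 hr with compounds under R5020 stimulation.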

[5] = qHTS assay to identify small molecule agonists of the progesterone receptor (PR) signaling pathway - cell viability counter screen (AID 1346799; calls by dose curve; further: nearly all actives have a fitted effect of over 45% in size)
Summary of the method: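 Viability was scored by ATP luminescence (CellTiter-Glo, 30 min, room temperature) in the same wells used for the reporter readout, after 16 hr compound exposure of PR-UAS-bla HEK293T cells.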

[6] = qHTS assay to identify small molecule antagonists of the TGF-beta/Smad signaling pathway - cell viability counter screen (AID 1346824); further: nearly all actives have a fitted effect of over 50% in size
Summary of the method: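 SBE-bla HEK 293T cells, incubated overnight, then compound plus 0.25 ng/mL TGF-beta1 (stock added) for 5 hr at 37 C. Viability was read in the same wells by CellTiter-Glo luminescence after 30 min at room temperature.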

[7] = qHTS assay to identify small molecule agonists of the TGF-beta/Smad signaling pathway - cell viability counter screen (AID 1346829); further: top concentration of the series differs between compounds; nearly all actives have a fitted effect of over 45% in size
Summary of the method: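 Tox21 qHTS format: SBE-bla HEK 293T cells treated with DMSO-dissolved compounds for 5 hr; CellTiter-Glo luminescence after 30 min at room temperature.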

[8] = qHTS assay to identify small molecule agonists of the TGF-beta/Smad signaling pathway (AID 1346859; active means well fitted activation curve with a large enough effect in the signal ratio in the repeat runs, not every such curve was filed as active; the % refers to the signal ratio; further: series mostly up to about 77 µM)
Summary of the method: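 Dual-wavelength fluorescence (460/530 nm emission) quantified beta-lactamase expression under the Smad binding element in HEK 293T cells following 5 hr compound treatment at 37 C.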

[9] = molecular target: Thyrotropin-releasing hormone receptor (Homo sapiens) (UniProt P34981); assay: qHTS assay to identify small molecule antagonists of the thyrotropin-releasing hormone receptor (TRHR) signaling pathway (AID 1346877; active means well fitted inhibition curve with a large enough effect in the repeat runs, not every such curve was filed as active; further: series mostly up to about 51 µM)
Summary of the method: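 TRHR-expressing HEK293 cells loaded with calcium dye for 2 h at 37 C; compounds pre-incubated 5 min at room temperature before TRH challenge at 1 nM final. Intracellular calcium fluorescence read kinetically for 3 min; 15 concentrations in triplicate.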

[10] = molecular target: Thyrotropin-releasing hormone receptor (Homo sapiens) (UniProt P34981); assay: qHTS assay to identify small molecule agonists of the thyrotropin-releasing hormone receptor (TRHR) signaling pathway (AID 1346891; calls by dose curve; further: series mostly up to about 58 µM)
Summary of the method: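 Kinetic fluorescence (3 min, 1 s intervals) reported intracellular calcium after compound transfer onto TRHR-Hek293 cells pre-loaded with dye for 2 h at 37 °C.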

[11] = Human pregnane X receptor (PXR) small molecule agonists, qHTS cell viability counter screen (AID 1346977); further: nearly all actives have a fitted effect of over 50% in size
Summary of the method: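 HepG2 cells stably carrying the PXR-Luc reporter are cultured with 5% charcoal-stripped FBS and treated with compounds for 24hr. CellTiter-Fluor is added at 23hr and fluorescence is read after 1hr.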

[12] = Caspase-3/7 induction in HepG2 cells by small molecules, qHTS assay (AID 1346978); further: nearly all actives have a fitted effect of over 15% in size
Summary of the method: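 Wild-type HepG2 cells, 2,000/well, settled 5 hr at 37 C and 5% CO2, then compound-treated for 17 hr; caspase-3/7 activity read by luminescent Caspase-Glo 3/7 after 30 min at room temperature.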

[13] = Caspase-3/7 induction in CHO-K1 cells by small molecules, qHTS cell viability counter screen (AID 1346979); further: nearly all actives have a fitted effect of over 35% in size
Summary of the method: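 Seeding: 1,500 CHO-K1 cells/well. Rest: 5hr, 37C. Treatment: compounds in DMSO, 16hr. Read: CellTiter-Fluor, 1hr, fluorescence.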

[14] = Caspase-3/7 induction in CHO-K1 cells by small molecules, qHTS assay (AID 1346980); further: nearly all actives have a fitted effect of over 15% in size
Summary of the method: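 Wild-type CHO-K1 cells exposed to compounds for 17hr at 37 C, 5% CO2. Caspase-3/7 activity then measured by Caspase-Glo 3/7 luminescence after 30min at room temperature.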

[15] = Caspase-3/7 induction in HepG2 cells by small molecules, qHTS cell viability counter screen (AID 1346981); further: series mostly up to about 92 µM; nearly all actives have a fitted effect of over 30% in size
Summary of the method: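 Wild-type HepG2 cells, 2,000/well, settled 5 hr at 37 C, 5% CO2 before compound addition. Viability read by CellTiter-Fluor fluorescence, reagent added after 16 hr compound exposure, then 1 hr at 37C, in the same wells as the caspase read.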

[16] = molecular target: Nuclear receptor subfamily 1 group I member 2 (Homo sapiens) (UniProt O75469); assay: Human pregnane X receptor (PXR) small molecule agonists, qHTS assay (AID 1346982); further: nearly all actives have a fitted effect of over 35% in size
Summary of the method: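 PXR-Luc HepG2 reporter cells (CYP3A4-driven luciferase) in 5% charcoal-stripped FBS medium, plated 5 h before compound addition, then treated 24 h at 37C. Luciferase read by ONE-Glo luminescence after 30 min at room temperature.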

[17] = molecular target: Nuclear receptor subfamily 1 group I member 2 (Rattus norvegicus) (UniProt Q9R1A7); assay: Rat pregnane X receptor (rPXR) activation by small molecules, qHTS assay (AID 1346983); details: rPXR luciferase reporter cells, One-Glo luminescence, 24 h; active compounds read high; further: nearly all actives have a fitted effect of over 20% in size
Summary of the method: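 Cell-based rPXR activation assay: rPXR cells, 2,000 per well, rested 5hr at 37 C, then exposed to compounds in DMSO for 24 hr at 37 C. Luciferase activity read by One-Glo luminescence after 30 min at room temperature.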

[18] = molecular target: Nuclear receptor subfamily 1 group I member 2 (Homo sapiens) (UniProt O75469); assay: CYP3A4 induction through human pregnane X receptor (PXR) by small molecules, qHTS assay (AID 1346984); further: nearly all actives have a fitted effect of over 40% in size
Summary of the method: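 DPX-2 HepG2 cells carrying a PXR response element and CYP3A4-promoter luciferase construct, treated with compounds 24 hr at 37C. Then P450-Glo CYP3A4 Luciferin-IPA substrate (3uM final) for 3 hr at 37C, One-Glo added, luminescence read.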

[19] = molecular target: Nuclear receptor subfamily 1 group I member 2 (Homo sapiens) (UniProt O75469); assay: Human pregnane X receptor (PXR) activation by small molecules, qHTS assay (AID 1346985); further: nearly all actives have a fitted effect of over 40% in size
Summary of the method: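 DPX-2 cells (HepG2 co-transfected with a PXR response element and a CYP3A4-promoter luciferase construct) were seeded at 2,000 per well, rested 5 hr at 37C, then exposed to DMSO-dissolved compounds for 24 hr. Activation was read as luciferase luminescence.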

[20] = molecular target: Acetylcholinesterase (Homo sapiens) (UniProt P22303); assay: Acetylcholinesterase (AChE) small molecule antagonists: colormetric cell-based qHTS assay (AID 1347395; calls by dose curve; further: nearly all actives have a fitted effect of over 30% in size)
Summary of the method: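 Quantitative HTS in attached SH-SY5Y cells: 30 min compound exposure, then 90 min with acetylthiocholine and DTNB at 37 C; colour from thiocholine reports AChE activity.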
On the % scale 0 is the no-effect control and ±100 the full control effect.

Chain of Nuclear receptor subfamily 1 group I member 2 (Homo sapiens) (O75469 whole entry, looked up): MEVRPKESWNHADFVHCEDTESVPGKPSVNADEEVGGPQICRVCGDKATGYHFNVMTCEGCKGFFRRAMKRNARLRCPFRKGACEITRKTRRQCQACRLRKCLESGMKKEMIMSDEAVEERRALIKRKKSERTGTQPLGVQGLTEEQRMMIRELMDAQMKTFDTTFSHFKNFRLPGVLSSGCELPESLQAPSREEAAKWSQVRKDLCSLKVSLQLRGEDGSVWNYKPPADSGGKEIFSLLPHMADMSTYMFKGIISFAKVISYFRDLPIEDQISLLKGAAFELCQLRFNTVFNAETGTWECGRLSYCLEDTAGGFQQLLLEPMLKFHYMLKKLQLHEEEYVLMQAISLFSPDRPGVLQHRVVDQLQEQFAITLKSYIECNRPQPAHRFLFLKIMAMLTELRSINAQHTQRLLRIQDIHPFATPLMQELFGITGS
Chain of Acetylcholinesterase (Homo sapiens) (P22303 whole entry, looked up): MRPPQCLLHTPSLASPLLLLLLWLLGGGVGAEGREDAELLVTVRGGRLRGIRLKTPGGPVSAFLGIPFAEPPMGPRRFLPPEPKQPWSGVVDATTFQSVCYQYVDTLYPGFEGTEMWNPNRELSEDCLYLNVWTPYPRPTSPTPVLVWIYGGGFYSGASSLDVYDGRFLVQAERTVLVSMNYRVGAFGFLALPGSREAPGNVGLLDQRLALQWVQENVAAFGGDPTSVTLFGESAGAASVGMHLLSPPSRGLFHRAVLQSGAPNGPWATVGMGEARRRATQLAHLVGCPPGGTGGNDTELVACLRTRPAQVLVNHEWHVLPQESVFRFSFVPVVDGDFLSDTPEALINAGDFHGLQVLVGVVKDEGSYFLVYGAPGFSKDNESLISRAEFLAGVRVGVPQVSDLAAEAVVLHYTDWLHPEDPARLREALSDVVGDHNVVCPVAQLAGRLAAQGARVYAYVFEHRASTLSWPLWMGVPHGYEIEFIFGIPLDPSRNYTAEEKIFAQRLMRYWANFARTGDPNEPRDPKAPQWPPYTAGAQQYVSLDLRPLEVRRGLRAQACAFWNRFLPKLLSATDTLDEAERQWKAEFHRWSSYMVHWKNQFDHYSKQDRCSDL
Chain of Progesterone receptor (Homo sapiens) (P06401 whole entry, looked up): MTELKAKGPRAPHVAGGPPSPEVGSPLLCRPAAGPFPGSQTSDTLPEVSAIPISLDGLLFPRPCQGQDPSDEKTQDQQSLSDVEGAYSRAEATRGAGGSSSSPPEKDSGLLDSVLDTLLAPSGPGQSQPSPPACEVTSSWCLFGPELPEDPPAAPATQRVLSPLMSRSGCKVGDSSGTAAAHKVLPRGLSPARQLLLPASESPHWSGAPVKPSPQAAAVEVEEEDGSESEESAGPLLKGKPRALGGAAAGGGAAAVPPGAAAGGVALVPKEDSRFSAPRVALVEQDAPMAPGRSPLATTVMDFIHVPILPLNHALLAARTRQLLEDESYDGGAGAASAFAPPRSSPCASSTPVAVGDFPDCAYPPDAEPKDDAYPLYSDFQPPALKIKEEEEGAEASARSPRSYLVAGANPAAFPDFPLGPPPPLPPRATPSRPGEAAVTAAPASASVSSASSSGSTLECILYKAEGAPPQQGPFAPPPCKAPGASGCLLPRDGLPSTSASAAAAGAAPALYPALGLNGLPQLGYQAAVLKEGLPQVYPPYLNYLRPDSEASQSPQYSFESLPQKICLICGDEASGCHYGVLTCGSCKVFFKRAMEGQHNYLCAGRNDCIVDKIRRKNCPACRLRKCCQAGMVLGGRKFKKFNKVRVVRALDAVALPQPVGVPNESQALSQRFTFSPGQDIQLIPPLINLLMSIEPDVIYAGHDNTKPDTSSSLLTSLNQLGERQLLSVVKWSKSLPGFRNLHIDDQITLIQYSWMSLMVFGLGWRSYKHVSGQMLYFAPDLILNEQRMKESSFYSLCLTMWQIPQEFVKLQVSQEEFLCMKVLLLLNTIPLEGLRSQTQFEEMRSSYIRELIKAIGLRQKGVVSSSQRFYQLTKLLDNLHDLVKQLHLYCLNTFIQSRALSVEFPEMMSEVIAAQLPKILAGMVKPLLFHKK
Chain of Thyrotropin-releasing hormone receptor (Homo sapiens) (P34981 whole entry, looked up): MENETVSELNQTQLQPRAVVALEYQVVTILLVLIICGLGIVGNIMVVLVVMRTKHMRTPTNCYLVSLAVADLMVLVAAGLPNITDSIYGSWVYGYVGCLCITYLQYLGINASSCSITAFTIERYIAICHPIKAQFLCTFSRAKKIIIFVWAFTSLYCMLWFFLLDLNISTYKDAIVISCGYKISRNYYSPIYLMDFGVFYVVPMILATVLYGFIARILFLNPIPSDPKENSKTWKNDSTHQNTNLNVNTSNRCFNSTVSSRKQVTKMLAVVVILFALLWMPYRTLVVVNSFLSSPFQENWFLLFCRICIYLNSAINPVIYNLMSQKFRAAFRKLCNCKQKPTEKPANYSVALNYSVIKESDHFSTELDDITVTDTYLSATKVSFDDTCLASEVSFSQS
Chain of Nuclear receptor subfamily 1 group I member 2 (Rattus norvegicus) (Q9R1A7 whole entry, looked up): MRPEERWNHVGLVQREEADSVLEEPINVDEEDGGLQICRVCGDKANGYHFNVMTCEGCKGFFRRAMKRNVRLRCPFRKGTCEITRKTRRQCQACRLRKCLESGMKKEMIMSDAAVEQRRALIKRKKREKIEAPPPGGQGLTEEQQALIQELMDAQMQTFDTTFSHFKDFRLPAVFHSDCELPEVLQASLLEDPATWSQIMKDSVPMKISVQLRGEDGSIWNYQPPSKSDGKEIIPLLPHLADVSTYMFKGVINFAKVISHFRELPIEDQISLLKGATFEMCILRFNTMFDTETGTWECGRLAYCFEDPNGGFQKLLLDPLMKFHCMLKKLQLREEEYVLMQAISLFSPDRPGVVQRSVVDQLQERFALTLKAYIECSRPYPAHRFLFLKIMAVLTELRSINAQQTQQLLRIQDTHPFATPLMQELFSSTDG

CCCCCCC(=O)CCCCCC/C=C/C[C@@H](O)[C@H](O)[C@@](N)(CO)C(=O)O
inactive: activity change, negative = cytotoxicity [1] -0.798% [at 19 µM] | activation [2] -0.536% [at 19 µM] | activity change, negative = inhibition [3] 0.638% [at 18.9 µM] | activity change, negative = cytotoxicity [4] -9.78% [at 18.9 µM] | activity change, negative = cytotoxicity [5] -2.82% [at 19 µM] | viability change, negative = cytotoxic [6] -3.48% [at 15.8 µM] | activity change, negative = cytotoxicity [7] 4.19% [at 15.8 µM] | activation [8] -6.21% [at 15.8 µM] | activity, negative = inhibition [9] 7.27% [at 10.5 µM] | activation [10] 0.008% [at 11.8 µM] | activity change, negative = cytotoxicity [11] 6.98% [at 19 µM] | caspase activation [12] 0.643% [at 19 µM] | activity change, negative = cytotoxicity [13] 4.97% [at 19 µM] | caspase-3/7 activation [14] 2.67% [at 19 µM] | activity change, negative = cytotoxicity [15] 5.08% [at 19 µM] | activation [16] -4.6% [at 19 µM] | max activation [17] -5.78% | Potency [18] | Potency [19] | activity, negative = inhibition [20] 0.986% [at 23.6 µM]

C=C(Cl)CCl
inactive: Potency [1] | Potency [2] | Potency [3] | Potency [4] | Potency [5] | outcome [6] | Potency [7] | outcome [8] | Potency [9] | outcome [10] | Potency [11] | outcome [12] | Potency [13] | outcome [14] | Potency [15] | Potency [16] | Potency [20]

CN(CCO)CCO
inactive: Potency [1] | Potency [2] | Potency [3] | Potency [4] | Potency [5] | outcome [6] | Potency [7] | outcome [8] | Potency [9] | outcome [10] | Potency [11] | outcome [12] | Potency [13] | outcome [14] | Potency [15] | Potency [16] | Potency [20]

O=C(Cl)C(Cl)Cl
inactive: Potency [1] | Potency [2] | Potency [3] | Potency [4] | Potency [5] | outcome [6] | Potency [7] | outcome [8] | Potency [9] | outcome [10] | Potency [11] | outcome [12] | Potency [13] | outcome [14] | Potency [15] | Potency [16] | Potency [20]

CCNc1nc(NCC)nc(SC)n1
inactive: Potency [1] | Potency [2] | Potency [3] | Potency [4] | Potency [5] | outcome [6] | Potency [7] | outcome [8] | Potency [9] | outcome [10] | Potency [11] | outcome [12] | Potency [13] | outcome [14] | Potency [15] | Potency [20]

CCSC(=O)Cl
inactive: Potency [1] | Potency [2] | Potency [3] | Potency [4] | Potency [5] | outcome [6] | Potency [7] | outcome [8] | Potency [9] | outcome [10] | Potency [11] | outcome [14] | Potency [15] | Potency [16] | Potency [20]

O=C/C=C/c1ccco1
inactive: Potency [1] | Potency [2] | Potency [3] | Potency [4] | Potency [5] | outcome [6] | Potency [7] | Potency [9] | outcome [10] | Potency [11] | outcome [12] | Potency [13] | outcome [14] | Potency [15] | Potency [16] | Potency [20]

O=C1CCCCC1Cl (stereo not drawn)
inactive: Potency [1] | Potency [2] | Potency [3] | Potency [4] | Potency [5] | outcome [6] | Potency [7] | outcome [8] | Potency [11] | outcome [12] | Potency [13] | outcome [14] | Potency [15] | Potency [16] | Potency [20]
